Tested on: Vero E6 infected with SARS-CoV-2
Assay: inhibition of SARS-CoV-2 cytopathic effect; higher = more antiviral protection, active = above 15
Conditions: 1 nM; 48 h

| Compound | inhibition of SARS-CoV-2 cytopathic effect |
| --- | --- |
| Nc1ccncc1 [dalfampridine] | 0.53% (inactive) |
| Cc1ccc(-c2cn3c4c(sc3n2)CCCC4)cc1 [pifithrin-cyclic] | -1.71% (inactive) |
| NS(=O)(=O)c1ccc2c(c1)C1C=CCC1C(c1ccc(Br)cc1)N2 (stereo not given) | -1.04% (inactive) |
| CC[N+](CC)(CC(=O)Nc1c(C)cccc1C)Cc1ccccc1 [denatonium-benzoate] | -0.9% (inactive) |
| CC(C)(C)Nc1nc(Nc2ccc(C(N)=O)cc2)cc(N)c1C#N | -1.51% (inactive) |
| CCCNC(C)C(=O)Nc1ccccc1C (stereo not given) [prilocaine] | 3.07% (inactive) |
| CCOC(=O)C1=C[C@]2(CC)CCCN3CCc4c(n1c1ccccc41)[C@@H]32 [vinpocetine] | -3.18% (inactive) |
| CC(C)[C@](O)(c1ccc2cc(OC(F)F)c(OC(F)F)cc2c1)c1c[nH]nn1 | -0.91% (inactive) |
| C[C@H](N/C(=N/C#N)Nc1cccc2ncccc12)c1ccccc1 | -1.75% (inactive) |
| O=c1[nH]c(=O)n([C@H]2CCCO2)cc1F (racemic) [ftorafur] | 0.19% (inactive) |
| O=C(NCCN1CCCCC1)c1ccc(I)cc1 [N-[2-(piperidinylamino)ethyl]-4-iodobenzamide] | 0.64% (inactive) |
| Cc1cccc(C)c1NC(=O)[C@@H](C)N [tocainide] | 1.21% (inactive) |
| Nc1ncnc(Nc2ccc(Cl)cc2)n1 [chlorazanil] | 0.82% (inactive) |
| CS(=O)(=O)c1ccc(C2=C(c3ccccc3)C(=O)OC2)cc1 [rofecoxib] | 1.64% (inactive) |
| O=C(O)/C=C/CO [trans-4-hydroxycrotonic-acid] | 2.26% (inactive) |
| CN1CCN(CCCCN2C(=O)CN(/N=C/c3ccc(-c4ccc(Cl)cc4)o3)C2=O)CC1 [azimilide] | 0.53% (inactive) |
| CCCCN(CCCC)CC(O)c1cc(Cl)cc2c1-c1ccc(Cl)cc1/C2=C/c1ccc(Cl)cc1 (stereo not given) [lumefantrine] | -1.1% (inactive) |
| O=C(CCCCCCNC(=O)c1cnc(N(c2ccccc2)c2ccccc2)nc1)NO | -0.34% (inactive) |
| CC(=O)O[C@]1(C(C)=O)CC[C@H]2[C@@H]3C[C@H](C)C4=CC(=O)C=C[C@]4(C)[C@@]3(F)[C@@H](O)C[C@@]21C [fluorometholone-acetate] | 0.25% (inactive) |
| C[C@H](CCC(=O)O)[C@H]1CC[C@H]2[C@@H]3CC[C@@H]4C[C@H](O)CC[C@]4(C)[C@H]3C[C@H](O)[C@]12C [deoxycholic-acid] | -0.18% (inactive) |

| Compound | inhibition of SARS-CoV-2 cytopathic effect |
| --- | --- |
| O=C1C=CC(=O)C2=C1C1c3ccccc3C2c2ccccc21 | 1.05% (inactive) |
| CCCOC(C(=O)OC1CCN(C)CC1)(c1ccccc1)c1ccccc1 [propiverine] | 0.57% (inactive) |
| NCCS(=O)(=O)O [taurine] | -2.1% (inactive) |
| CCCC(O)C(CC)CO (stereo not given) [2-ethyl-1,3-hexanediol] | 4.92% (inactive) |
| CC[n+]1c(-c2ccccc2)c2cc(N)ccc2c2ccc(N)cc21 [homidium] | 4.78% (inactive) |
| COc1cc(S(C)(=O)=O)ccc1Nc1nc2ccc(-c3ccc(NC(=O)[C@H](C)c4ccc(F)cc4)cc3)cn2n1 | 0.71% (inactive) |
| CC1C=CC=CCCC=CC=CC=CC=CC(OC2OC(C)C(O)C(N)C2O)CC2OC(O)(CC(O)C(O)CCC(O)CC(O)CC(O)CC(=O)OC(C)C(C)C1O)CC(O)C2C(=O)O (stereo not given) [nystatin] | 0.06% (inactive) |
| CCCNCCc1ccc(NS(=O)(=O)c2ccc(OC(F)(F)F)cc2)cc1 | 2.87% (inactive) |
| O=C(O)c1ccc(O)c2ncccc12 | 0.11% (inactive) |
| CC[C@@H]1C(=O)OC[C@@H]1Cc1cncn1C [pilocarpine] | 0.9% (inactive) |
| c1cnc(SCc2cccnc2)nc1 [tasuldine] | 1.94% (inactive) |
| CCOc1ccc(Cc2cc([C@@H]3O[C@H](SC)[C@@H](O)[C@H](O)[C@H]3O)ccc2Cl)cc1 [sotagliflozin] | -0.94% (inactive) |
| COc1cc2c(cc1OC)-c1cc3nc4ccccc4nc3n1C(C)(C)C2 | 2.63% (inactive) |
| CC(C)NCC(O)c1ccc(N)c(C#N)c1 (stereo not given) [cimaterol] | 6.86% (inactive) |
| CCn1c(=O)c(-c2ccc(Cl)cc2Cl)cc2cnc(Nc3ccc(N4CCNCC4)c(F)c3)nc21 | -1.29% (inactive) |
| CCn1cc(C(=O)O)c(=O)c2cc(F)c(N3CCNC(C)C3)c(F)c21 (stereo not given) [lomefloxacin] | 0.57% (inactive) |
| N[C@@H](C(=O)O)c1ccc(C(=O)O)c(O)c1 (racemic) [4-carboxy-3-hydroxyphenylglycine-(RS)] | -0.15% (inactive) |
| CN1c2c([nH]c(N)nc2=O)NC[C@@H]1CNc1ccc(C(=O)N[C@@H](CCC(=O)O)C(=O)O)cc1 [metafolin] | 4.85% (inactive) |
| Nc1ncnc2c1ncn2[C@@H]1O[C@H](C[C@@H](N)CC[C@H](N)C(=O)O)[C@@H](O)[C@H]1O [sinefungin] | -10.5% (inactive) |
| CCN1CCCC1CNC(=O)c1cc(S(=O)(=O)CC)c(N)cc1OC (stereo not given) [amisulpride] | 2.43% (inactive) |

Reference: the supplement of paper PMC13380429
